Among all 300,000 compounds or so, about 22,000 (7.3%) were called active. Inconclusive results (about 2%) are left out. The full list was thinned out, with actives kept by preference. Values without a mark were called inactive. Rule as the data show it: active = activity score below about -60%; inconclusive = mostly about -28% to -61%; inactive = positive scores.

A short description of the experiment: Activators via SNCA 5'UTR binding, MLPCN (AID 1814). The conditions noted are these: alpha-synuclein 5'UTR reporter, activators screen; stronger effect = lower value; tested at 7.5 µM.
As to `CSc1ccccc1NC(=O)c1ccc2c(c1)CCN2S(C)(=O)=O`, the activity score was -66.1% (active).
The value for `COc1ccc(/C=C2\SC(=O)N(CCC(=O)NC3CCS(=O)(=O)C3)C2=O)cc1` (stereo unspecified) was -71.6% (active).
To `CC1=CC(=C(C#N)c2nc3ccccc3s2)C=C(C)N1c1ccc(F)cc1F` belongs -123% (active); to `O=C(Nc1ccc(Br)cn1)c1ccc([N+](=O)[O-])cc1Cl`, -92.4% (active); to `O=C(CSc1ccccc1)Nc1ccc(NC(=O)c2ccco2)cc1`, -68.2% (active).
To `Cc1ccc2nc(-c3ccncc3)cc(C(=O)Nc3ccc(OC(F)F)cc3)c2c1` belongs 67.6%; to `Nc1nonc1-c1noc(-c2ccc(Br)o2)n1`, -80.6% (active).
Consider `CN(C)c1ccc(/C=N/NC(=O)c2ccc(Cn3cc(Br)cn3)o2)cc1`, for which the activity score is -69.3% (active).
The value for `O=C(Nc1nc2ccccc2s1)c1ccc2c(c1)OCO2` was 53.7%; that for `COc1ccc(C(=O)Nc2ccccc2C(=O)N/N=C/c2ccccc2OC)cc1` was -124% (active); that for `O=C(Nc1ccc(F)cc1)c1cc2c(s1)CCCC2` was -165% (active).
On to `O=C(Nc1cccc([N+](=O)[O-])c1)N1CCc2ccccc2C1`, for which the activity score was -99.5% (active).
For `CCOc1ccc(C(=O)Nc2nccs2)cc1[N+](=O)[O-]`, the activity score is -123% (active).
The value for `COC(=O)c1sc(NC(=O)c2csc3c2CCCC3)nc1C` was -228% (active); that for `Cc1sc(NC(=O)c2ccc3ncsc3c2)c(C(N)=O)c1C` was -130% (active).
Turning to `O=C(Nc1cccc(-c2nc3ccccc3[nH]2)c1)c1ccc(C(=O)Nc2cccc(-c3nc4ccccc4[nH]3)c2)cc1`, the activity score is -70.2% (active).
Regarding `O=C(NNC(=O)c1cc2c(s1)CCCC2)c1ccccc1`, the activity score was -80.5% (active).
`COc1cc2ccccc2cc1C(=O)Nc1ccncc1`: the activity score is -70.2% (active).
For `CN1c2ccc(C=O)c3c(C=O)ccc(c23)N(C)C1(C)C`, the activity score was 67%.
To `COc1c(O)cc2oc(-c3ccc(O)c(O)c3)cc(=O)c2c1O` belongs -140% (active); to `CCS(=O)(=O)N1Cc2ccccc2CC1C(=O)Nc1nc2ccc(F)cc2s1` (stereo unspecified), -83.8% (active).
The value for `COc1cccc(/C=N/Nc2ncc(C(F)(F)F)cc2Cl)c1O` was 76.7%; that for `CCc1ccc(-c2cc(C(=O)NN3CCN(C)CC3)c3ccccc3n2)cc1` was -112% (active).
The value for `O=C(Nc1ccc(S(=O)(=O)N2CCOCC2)cc1)c1ccc2ncsc2c1` was -76.4% (active); that for `COc1ccc(C(=O)/C=C/c2cccnc2)c(OC)c1` was -81.3% (active); that for `COc1cccc(/C=C2\C=C(c3ccc(C)cc3)OC2=O)c1OC(C)=O` was -65.8% (active).
As for `COc1ccc2oc(-c3cccc(NC(=O)CSc4ccc(Cl)cc4)c3)nc2c1`, the activity score was -97.9% (active).
To `Cc1ccc(OCCCC(=O)N2CCOCC2)c(C)c1` belongs -75.1% (active).
The value for `Cc1cc(Cl)ccc1OCc1nc(-c2ccncc2)no1` was -162% (active).
On to `CC(C)c1ccc(/C=C2\NC(=O)NC2=O)cc1`, for which the activity score is -66.1% (active).
To `COc1cccc(/C=N/Nc2cc(C)nc(-c3ccccc3O)n2)c1O` belongs 82.8%.
The value for `CCCCC(=O)Nc1nc(C)c(-c2csc(Nc3ccc(Cl)cc3)n2)s1` was -62.8% (active); that for `O=C(CSCc1cccs1)N1CCCC1` was -80.2% (active).
To `CC(=NCc1ccco1)c1c(C(F)(F)F)[nH]n(-c2nc3ccccc3s2)c1=O` belongs -117% (active); to `CCCCCC(=O)Nc1ccc2oc(-c3ccncc3)nc2c1`, -80.2% (active); to `CCc1c(C)sc(NC(=O)c2cccs2)c1C(N)=O`, -151% (active).
Regarding `OCCCN1c2ccccc2Nc2nnc(-c3ccccc3)cc21`, the activity score is -189% (active).
For the compound `CCCC1(C(=O)OC)NC(c2ccco2)C2C(=O)N(C)C(=O)C21` (stereo unspecified), the activity score is 27.8%.
To `FC(F)Oc1ccc(NC(=S)NCc2ccco2)cc1Cl` belongs -62.2% (active).
The value for `O=C(Nc1ccc2c(c1)CCC2)c1ccc(Br)s1` was -159% (active).
For the compound `Oc1ccc(-c2csc(Nc3cccnc3)n2)cc1`, the activity score is -116% (active).
In the case of `Clc1ccccc1SCc1nc2ccccc2[nH]1`, the activity score is -90.6% (active).
To `NC(=O)Cc1ccc2sc(-c3ccccc3)nc2c1` belongs -98.2% (active); to `Oc1ccc(/C=N/NC2=NCCCCC2)c(O)c1`, -141% (active).
For `O=C(CNC(=O)c1ccccc1F)c1ccc(Br)cc1`, the activity score was -97.5% (active).
To `C/C(=N\NC(=O)c1ccc2ccccc2c1)c1cccnc1` belongs -68.8% (active); to `CCn1nc(C)c(NC(=O)/C=C/c2ccc(OC)c(COc3ccc(Br)cc3)c2)c1C`, 61.8%.
The value for `Cc1ccn2cc(-c3nonc3C)cc2c1` was -128% (active); that for `Cc1csc(NC(=O)c2ccc(C)s2)n1` was -174% (active).
To `CCOc1cc(/C=C2\SC(N3CCCCC3)=NC2=O)ccc1O` belongs -75.9% (active).
As for `CCOC(=O)c1ccc(NC(=O)c2cccnc2)cc1`, the activity score was -77.6% (active).
Turning to `COc1ccc(-n2ncc3c(N4CCc5ccccc54)ncnc32)cc1`, the activity score was -240% (active).
The value for `CCOc1ccccc1NC(=O)Cn1nnc(C(=O)NCc2cccs2)c1N` was 84.9%; that for `Cc1cc(C(=O)N/N=C/c2ccc(N3CCOCC3)cc2)c(C)o1` was -87.1% (active).
The value for `COc1ccc(C(=O)Nc2ccc(F)cc2F)cc1` was -88.9% (active); that for `Cc1ccc(-n2ncc3c(Nc4cccc(C(=O)O)c4)ncnc32)cc1` was -200% (active).
The value for `COc1ccc(NC(=O)c2ccc(OC)cc2)cc1` was -63% (active); that for `Cn1c(CN2CCOCC2)nc2cc(NC(=O)c3ccc(Cl)cc3)ccc21` was -163% (active); that for `CCSc1nsc(NC(=O)Nc2cccc(C(C)=O)c2)n1` was -111% (active).
With `Cc1cc(C(=O)N/N=C/c2ccccc2[N+](=O)[O-])c(C)o1`, the activity score was -112% (active).
To `Oc1ccc(CNc2ccccc2O)cc1` belongs -62.2% (active); to `COC(=O)c1sc(NC(=S)NC(=O)c2ccc(C)cc2)nc1C`, -102% (active).
The value for `CCNC(=O)CSc1nc(-c2ccccc2)cs1` was -105% (active); that for `COc1cccc(NCCC(=O)c2cccc([N+](=O)[O-])c2)c1` was -115% (active).
As for `COCC1CCCN(Cc2nc(-c3ccc4c(c3)OCO4)no2)C1` (stereo unspecified), the activity score was -62.5% (active).
The value for `COc1cccc2cc(C(N)=O)/c(=N\NC(=O)c3ccccc3)oc12` was -61.9% (active).
The value for `Cc1ccc(C2CC(c3cccc(NS(C)(=O)=O)c3)=NN2S(C)(=O)=O)cc1` (stereo unspecified) was -70.6% (active); that for `CCN1/C(=C\c2ccc3ccccc3[n+]2CC)Sc2cc(C)ccc21` was -332% (active).
To `COc1cc(NC(=S)N2CCCC(C)C2)c(OC)cc1Cl` (stereo unspecified) belongs -79% (active); to `CS(=O)(=O)N1CCc2nc(-c3ccccc3)sc2C1`, -90.2% (active); to `CCOC(=O)c1cnc(-n2nc(C)cc2C)nc1NNc1cc(C)nc(-c2ccccc2)n1`, 105%.
For `COC(=O)Cc1csc(/N=C/c2c(O)n(-c3cccc(C(F)(F)F)c3)c(=O)c3ccccc23)n1`, the activity score was 81.8%.
The value for `NC(=S)N/N=C/c1coc2cc(Cl)ccc2c1=O` was -88.7% (active); that for `Cc1cccc(C(=O)OC(C)CN2CCN(C)CC2)c1` (stereo unspecified) was -64.7% (active); that for `CCc1nnc(NC(=O)/C=C/c2ccc(C)o2)s1` was -74.1% (active).
To `O=C(NNC(=O)c1ccc(Cl)cc1Cl)c1cccs1` belongs -115% (active).
To `COc1ccc(C2CC(c3cccs3)=Nc3ccccc3S2)cc1OC` (stereo unspecified) belongs -90.7% (active).
`Cc1ccc(C(=O)NNc2ncnc3ccccc23)cc1`: the activity score is -131% (active).
In the case of `CC(=O)c1ccc(NC(=S)NC(=O)CC(C)C)cc1`, the activity score is -98.8% (active).
As to `Cc1ccc(NC(=O)c2ccn(C(=O)Nc3ccccc3)n2)c(C)c1`, the activity score is -69.3% (active).
The value for `Nc1cccc(CCc2nc3ccccc3[nH]2)c1` was -77.9% (active).
To `COc1ccc2[nH]c3c(=O)n(Cc4ccco4)cnc3c2c1` belongs -65.2% (active); to `COc1ccc(C(=O)Nc2ccc(C3(C#N)CCCC3)cc2)cc1OC`, -120% (active); to `CS(=O)(=O)Nc1ccc(C2=NN(S(C)(=O)=O)C(c3cccs3)C2)cc1` (stereo unspecified), -69.5% (active).
To `C/C(=N\NC(=O)c1ccc(C)cc1)C1C(=O)c2ccccc2C1=O` belongs -78.5% (active).
Turning to `COc1ccc(NC(=O)C2COc3ccccc3O2)cc1` (stereo unspecified), the activity score was -133% (active).
On to `COc1ccc(Nc2cc(C)nc(-n3nc(C)cc3C)n2)cc1`, for which the activity score is 92.8%.
The value for `CCc1c(C)nc2cc(-c3cccs3)[nH]n2c1=O` was -81% (active); that for `C=CCN(CC=C)S(=O)(=O)c1ccc(C(=O)Nc2sc3c(c2C(N)=O)CCCCC3)cc1` was -70.1% (active).
To `c1ccc(CCN2CN=C(Nc3nc4ccccc4o3)NC2)cc1` belongs -174% (active); to `CCC(C)(C)c1ccc(Oc2ccc(NC(=O)COC(=O)C3=COCCO3)cc2)cc1`, 90.6%; to `Cc1ccsc1C(=O)N/N=C/c1ccc([N+](=O)[O-])cc1`, -154% (active).
For the compound `O=C(NCc1cccnc1)C(=O)Nc1nc(-c2ccccc2)cs1`, the activity score was -99% (active).
The value for `COCCNC(=O)c1ccc2nc(Cc3ccc(OC)c(OC)c3)oc2c1` was -80.1% (active); that for `COc1ccc(NC(=O)c2cc(-c3ccc(C)cc3)on2)cc1` was -154% (active); that for `Cc1ccccc1C(=O)Nc1ccc(N2CCCCCC2)cc1` was -160% (active).
The value for `CC(C)Sc1ncnc2c1cnn2-c1ccccc1` was -82.1% (active); that for `COc1cc(SC)ccc1C(=O)Nc1nc(C)cs1` was 96.2%.
The value for `COc1ccc(NCCc2ccccn2)cc1` was -134% (active).
With `COc1ccc(-n2nc(C(=O)NCC(=O)N3CCN(c4ccccc4OC)CC3)c3ccccc3c2=O)c(OC)c1`, the activity score is -64% (active).
The value for `COc1cccc(OCC(=O)Nc2ccccc2C(N)=O)c1` was -126% (active); that for `O=C(Nc1ccccc1)c1ccccc1NC(=O)C(F)(F)F` was -85.9% (active).
To `CC(C)(C)c1ccc(Oc2ccc(N)cc2)cc1` belongs 112%.
To `COC(=O)c1cc(Cl)c(NC(=O)c2ccco2)cc1OC` belongs -96% (active); to `C/C(=C\C(=O)c1ccccc1)Nc1cccc(O)c1`, -246% (active).
For `CC(C)(C)c1ccc(NC(=O)NCc2ccco2)cc1`, the activity score was -123% (active).

Values taken from PubChem BioAssay AID1814 (Broad Institute, 2009).
